The whole screen tested about 5,500 compounds, of which about 2,000 (36%) were called active. Not shown: some 18% with an inconclusive outcome. Cut-off read from the data, not from the text of the source: active = normalized growth mostly below about 0.91 (no sharp cut-off); inconclusive = no clear call, values can overlap the other calls; inactive = mostly above about 0.92. Some of the results follow.
Test: chemical genetic growth profiling, strain panel (AID 1159580);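 note: tested at 20 µM; growth read once vehicle control cultures reached saturation at 30 °C; 1 = growth at the plate median or of vehicle wells; lower values mean less growth of the strain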
Settings: S. cerevisiae deletion strains, growth OD

Measured: normalized growth

CCCCCCCCCCCCCCCC(=O)OC[C@H](NC(=O)C(Cl)Cl)[C@H](O)c1ccc([N+](=O)[O-])cc1
active: locus YMR058W, strain fet3, stronger effect = lower value 0.88 | locus YMR129W, stronger effect = lower value 1.09 [resistant]
inactive: locus YAL021C, strain ccr4, stronger effect = lower value 0.986 | locus YAL026C, strain drs2, stronger effect = lower value 0.995 | locus YAL030W, strain snc1, stronger effect = lower value 1.04 | locus YBL061C, strain skt5, stronger effect = lower value 1.02 | locus YBR009C, strain hhf1, stronger effect = lower value 1.02 | locus YBR023C, strain chs3, stronger effect = lower value 1.01 | locus YBR171W, strain sec66, stronger effect = lower value 1.06 | locus YBR231C, strain swc5, stronger effect = lower value 1.01 | locus YBR279W, strain paf1, stronger effect = lower value 1.02 | locus YCL011C, strain gbp2, stronger effect = lower value 1.03 | locus YCL016C, strain dcc1, stronger effect = lower value 1 | locus YCL069W, strain vba3, stronger effect = lower value 1.04 | locus YCR088W, strain abp1, stronger effect = lower value 1.04 | locus YDL005C, strain med2, stronger effect = lower value 1.05 | locus YDL040C, strain nat1, stronger effect = lower value 1.01 | locus YDR001C, strain nth1, stronger effect = lower value 1.03 | locus YDR069C, strain doa4, stronger effect = lower value 0.973 | locus YDR137W, strain rgp1, stronger effect = lower value 1.01 | locus YDR159W, strain sac3, stronger effect = lower value 1.03 | locus YDR195W, strain ref2 1.05 | locus YDR297W, strain sur2, stronger effect = lower value 1.03 | locus YDR334W, strain swr1, stronger effect = lower value 1.03 | locus YDR335W, strain msn5, stronger effect = lower value 1.02 | locus YDR392W, strain spt3, stronger effect = lower value 1.03 | locus YEL003W, strain gim4, stronger effect = lower value 1.04 | locus YEL037C, strain rad23, stronger effect = lower value 1.03 | locus YEL061C, strain CIN8 (second series), stronger effect = lower value 1.04 | locus YER015W, strain faa2, stronger effect = lower value 1 | locus YER016W, strain bim1, stronger effect = lower value 1.02 | locus YER111C, strain swi4, stronger effect = lower value 1.02 | locus YER155C, strain BEM2 (second series), stronger effect = lower value 1.03 | locus YFR010W, strain ubp6, stronger effect = lower value 1.01 | locus YGL167C, strain pmr1, stronger effect = lower value 1.03 | locus YGL173C, strain kem1, stronger effect = lower value 1.05 | locus YGL227W, strain vid30, stronger effect = lower value 1.04 | locus YGL240W, strain doc1, stronger effect = lower value 1.07 | locus YGL253W, strain hxk2, stronger effect = lower value 1.01 | locus YHR013C, strain ard1, stronger effect = lower value 1.07 | locus YHR027C, strain rpn1, stronger effect = lower value 0.992 | locus YHR030C, strain SLT2, stronger effect = lower value 0.97 | locus YHR079C, strain IRE1, stronger effect = lower value 0.985 | locus YHR142W, strain chs7, stronger effect = lower value 1.05 | locus YJL092W, strain hpr5, stronger effect = lower value 1.04 | locus YJL095W, strain BCK1 (second series), stronger effect = lower value 1.05 | locus YJL095W, strain BCK1, stronger effect = lower value 0.998 | locus YJL115W, strain asf1, stronger effect = lower value 1.05 | locus YJL129C, strain trk1, stronger effect = lower value 1.09 | locus YJL154C, strain vps35, stronger effect = lower value 1.03 | locus YJL164C, strain tpk1, stronger effect = lower value 1.04 | locus YJL166W, strain qcr8, stronger effect = lower value 1.03 | locus YJL187C, strain SWE1, stronger effect = lower value 1.05 | locus YJR066W, strain TOR1, stronger effect = lower value 0.984 | locus YKL160W, strain elf1, stronger effect = lower value 1.02 | locus YKR026C, strain gcn3, stronger effect = lower value 1.03 | locus YKR091W, strain srl3, stronger effect = lower value 1.02 | locus YLL001W, strain dnm1, stronger effect = lower value 1.02 | locus YLL026W, stronger effect = lower value 1 | locus YLL041C, strain sdh2, stronger effect = lower value 1.02 | locus YLR027C, strain aat2, stronger effect = lower value 1.02 | locus YLR113W, strain HOG1, stronger effect = lower value 0.975 | locus YLR221C, strain rsa3, stronger effect = lower value 1.02 | locus YLR258W, strain gsy2, stronger effect = lower value 1.03 | locus YLR262C, strain YPT6 (second series), stronger effect = lower value 1.03 | locus YLR320W, strain mms22, stronger effect = lower value 1.01 | locus YLR342W, strain FKS1, stronger effect = lower value 1.01 | locus YLR357W, strain rsc2, stronger effect = lower value 1.03 | locus YLR370C, strain arc18, stronger effect = lower value 1.04 | locus YLR384C, strain iki3, stronger effect = lower value 1.02 | locus YML120C, strain ndi1, stronger effect = lower value 1.01 | locus YMR125W, strain sto1, stronger effect = lower value 1.06 | locus YMR205C, strain PFK2, stronger effect = lower value 1.04 | locus YMR231W, strain pep5, stronger effect = lower value 1.03 | locus YNL071W, strain lat1, stronger effect = lower value 0.986 | locus YNL183C, strain NPR1, stronger effect = lower value 0.927 | locus YNL209W, strain ssb2, stronger effect = lower value 0.995 | locus YNL248C, strain rpa49, stronger effect = lower value 1.04 | locus YNL322C, strain KRE1 (second series), stronger effect = lower value 1.05 | locus YNR049C, strain mso1, stronger effect = lower value 1.04 | locus YOR001W, strain rrp6, stronger effect = lower value 1.03 | locus YOR070C, strain gyp1, stronger effect = lower value 1.03 | locus YOR080W, strain dia2, stronger effect = lower value 1.03 | locus YOR083W, strain WHI5, stronger effect = lower value 1 | locus YOR106W, strain vam3, stronger effect = lower value 1.02 | locus YOR231W, strain MKK1, stronger effect = lower value 0.997 | locus YOR265W, strain rbl2, stronger effect = lower value 1.02 | locus YOR270C, strain vph1, stronger effect = lower value 1 | locus YOR290C, strain snf2, stronger effect = lower value 0.999 | locus YPL051W, strain arl3, stronger effect = lower value 0.999 | locus YPL078C, strain atp4, stronger effect = lower value 1.04 | locus YPL106C, strain sse1, stronger effect = lower value 1.08 | locus YPL240C, strain hsp82, stronger effect = lower value 1.05 | locus YPL256C, strain CLN2, stronger effect = lower value 1.01

— PubChem BioAssay AID1159580 (chemical genetic matrix, 2015)
